Reference: PubChem BioAssay (Tox21)
“And” between values parts separate entries of the source, which are not always exact repeats. Equal entries are not always repeated. Records with an inconclusive call do not appear. Where a structure was tested more than once in an assay, its records may differ in their call. The source made the active and inactive calls. Unless noted, the call rests on the fitted dose curve; in most records, active means well fitted curve in the direction sought with a large enough effect in the repeat runs; inconclusive means weak or mixed curves; inactive means no such curve, though single readings can be large; an effect the other way counts as inactive or inconclusive.

How the values were obtained:
[1] = qHTS assay to identify small molecule agonists of the hypoxia (HIF-1) signaling pathway - cell viability counter screen (AID 1224844; calls by dose curve; further: nearly all actives have a fitted effect of over 50% in size; further: potency means the concentration at half of the fitted maximal effect)
Procedure, shortened: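 Cytotoxicity measured by CellTiter-Glo ATP luminescence in the wells also read for beta-lactamase signal. Cells were HRE-bla ME-180 (2,000/well, 0.5% dialyzed FBS), exposed to compounds for 17 h at 37C.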

[2] = qHTS assay to identify small molecule agonists of the hypoxia (HIF-1) signaling pathway (AID 1224846; active means well fitted activation curve with a large enough effect in the signal ratio in the repeat runs, not every such curve was filed as active; the % refers to the signal ratio; further: potency means the concentration at half of the fitted maximal effect)
Procedure, shortened: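 Compounds added to ME-180 cells carrying hypoxia-response-element beta-lactamase reporter (0.5% dialyzed FBS, 5 h preplating), 17 h at 37C; agonist activity detected by CCF4-AM B/G FRET read-out.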

[3] = qHTS assay to identify small molecule agonists of H2AX - cell viability counter screen (AID 1224847; calls by dose curve; further: nearly all actives have a fitted effect of over 30% in size; further: potency means the concentration at half of the fitted maximal effect; on activity change, negative = cytotoxicity: top concentration of the series differs between compounds)
Procedure, shortened: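 Cells plated first: CHO-K1, 1000 per well in 10% FBS medium, incubated overnight at 37C. Then 15-point compound titration added (final DMSO 0.76%) for 3 hr. Finally CellTiter-Glo added and luminescence read.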

[4] = qHTS assay to identify small molecule antagonists of the estrogen related receptor (ERR) signaling pathway from Tox21 library (AID 1224848); further: nearly all actives have a fitted effect of over 50% in size; further: potency means the concentration at half of the fitted maximal effect
Procedure, shortened: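 Quantitative high-throughput format: ERR reporter cells (2,000/well) pre-incubated 6 h, treated 18 h at 37 C with compounds in DMSO alongside positive and negative controls, then read by ONE-Glo luminescence.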

[5] = qHTS assay to identify small molecule agonists of the estrogen related receptor (ERR) signaling pathway from Tox21 library (AID 1224849; calls by dose curve; further: nearly all actives have a fitted effect of over 15% in size); conditions: ERR reporter cell line, ONE-Glo luciferase, 18 h; at 92.4 µM (top of the series) unless noted
Procedure, shortened: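 Luminescent agonist read-out (One-Glo, 30-minute room-temperature incubation) following 18-hour compound treatment at 37 C of the ERR cell line, which had been plated 6 hours before dosing.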

[6] = A CellTox Green Cytotoxicity Assay to monitor cytotoxicity in HEK293 cells - 0 hour (AID 1224869); further: nearly all actives have a fitted effect of over 50% in size
Procedure, shortened: (§1)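 Fluorescence from a DNA-binding dye excluded by viable cells was measured repeatedly in the same HEK293 wells (600 cells/well) during continuous compound exposure at 37 C. Each assay gives one read point: 0, 8, 16, 24, 32 or 40 h.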

[7] = qHTS RealTime-Glo MT Cell Viability Assay in HEK293 cells - 16 hour (AID 1224872); further: nearly all actives have a fitted effect of over 50% in size; further: potency means the concentration at half of the fitted maximal effect; on activity change, negative = cytotoxicity: top concentration of the series differs between compounds
Procedure, shortened: (§2)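 HEK293 cells were seeded at 600 cells/well together with NanoLuc luciferase and cell-permeant prosubstrate, preincubated 5 h at 37 C/5% CO2, then given compound in DMSO by pintool. Luminescence from viable-cell prosubstrate reduction was read repeatedly over 40 h.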

[8] = qHTS RealTime-Glo MT Cell Viability Assay in HepG2 cells - 8 hour (AID 1224873); further: nearly all actives have a fitted effect of over 55% in size; further: potency means the concentration at half of the fitted maximal effect
Procedure, shortened: (§3)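 HepG2 cells (600/well) mixed with RealTime-Glo MT reagent, settled 5 h at 37 C/5% CO2 before compound addition. Nonlytic NanoLuc luminescence from viable-cell prosubstrate reduction read repeatedly during 40 h treatment at 37 C.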

[9] = qHTS RealTime-Glo MT Cell Viability Assay in HEK293 cells - 40 hour (AID 1224874); conditions: RealTime-Glo luminescence; max response: stronger effect = lower value; further: nearly all actives have a fitted effect of over 50% in size; further: potency means the concentration at half of the fitted maximal effect
Procedure, shortened: (§4)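 Luminescence, which tracks viable cell number through reduction of the prosubstrate to a NanoLuc substrate, was read over continuous 37 C culture. Cells (600/well) were premixed with reagent and rested 5 h before 23 nL of compound in DMSO was pinned.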

[10] = A CellTox Green Cytotoxicity Assay to monitor cytotoxicity in HEK293 cells - 24 hour (AID 1224875); further: nearly all actives have a fitted effect of over 45% in size; further: potency means the concentration at half of the fitted maximal effect
Procedure, shortened: as §1

[11] = A CellTox Green Cytotoxicity Assay to monitor cytotoxicity in HepG2 cells - 16 hour (AID 1224876); further: nearly all actives have a fitted effect of over 45% in size; further: potency means the concentration at half of the fitted maximal effect
Procedure, shortened: (§5)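 Real-time cytotoxicity: fluorescence of a cell-impermeant cyanine dye binding DNA of dead HepG2 cells, measured repeatedly (0–40 h) during compound exposure at 37 C. Cells seeded 600/well with reagent, dosed after 5 h.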

[12] = A CellTox Green Cytotoxicity Assay to monitor cytotoxicity in HepG2 cells - 40 hour (AID 1224879); further: nearly all actives have a fitted effect of over 40% in size; further: potency means the concentration at half of the fitted maximal effect
Procedure, shortened: as §5

[13] = qHTS RealTime-Glo MT Cell Viability Assay in HEK293 cells - 0 hour (AID 1224880); further: nearly all actives have a fitted effect of over 45% in size; further: potency means the concentration at half of the fitted maximal effect; on activity change, negative = cytotoxicity: top concentration of the series differs between compounds
Procedure, shortened: as §4

[14] = qHTS assay to identify small molecule agonists of H2AX (AID 1224845; active means well fitted activation curve with a large enough effect in the signal ratio in the repeat runs, not every such curve was filed as active; the % refers to the signal ratio)
Procedure, shortened: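 Wild-type CHO-K1 cells, plated overnight, exposed 3hr at 37C to 15 concentrations (0.76% DMSO final). Lysed, then HTRF anti-pH2AX (S139) cryptate and anti-H2AX-d2 antibodies, 24 hr room temperature; 665/620 nm emission read.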

[15] = qHTS RealTime-Glo MT Cell Viability Assay in HepG2 cells - 24 hour (AID 1224867); further: nearly all actives have a fitted effect of over 50% in size; further: potency means the concentration at half of the fitted maximal effect
Procedure, shortened: (§6)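 HepG2 cells were seeded at 600 cells/well together with NanoLuc luciferase and a cell-permeant prosubstrate, preincubated 5 h at 37 C/5% CO2, then pin-dosed with compounds in DMSO. Nonlytic luminescence from viable cells was read at each time point.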

[16] = qHTS RealTime-Glo MT Cell Viability Assay in HEK293 cells - 32 hour (AID 1224868); further: nearly all actives have a fitted effect of over 50% in size; further: potency means the concentration at half of the fitted maximal effect
Procedure, shortened: as §2

[17] = qHTS RealTime-Glo MT Cell Viability Assay in HepG2 cells - 40 hour (AID 1224870); further: nearly all actives have a fitted effect of over 50% in size; further: potency means the concentration at half of the fitted maximal effect
Procedure, shortened: as §3

[18] = A CellTox Green Cytotoxicity Assay to monitor cytotoxicity in HEK293 cells - 40 hour (AID 1224871); further: nearly all actives have a fitted effect of over 45% in size; further: potency means the concentration at half of the fitted maximal effect
Procedure, shortened: as §1

[19] = qHTS RealTime-Glo MT Cell Viability Assay in HepG2 cells - 32 hour (AID 1224877); further: nearly all actives have a fitted effect of over 55% in size; further: potency means the concentration at half of the fitted maximal effect
Procedure, shortened: as §6

[20] = A CellTox Green Cytotoxicity Assay to monitor cytotoxicity in HepG2 cells - 24 hour (AID 1224878); further: nearly all actives have a fitted effect of over 45% in size; further: potency means the concentration at half of the fitted maximal effect
Procedure, shortened: as §5
On the % scale 0 is the no-effect control and ±100 the full control effect.

CC(C)n1nc(-c2cc3cc(O)ccc3[nH]2)c2c(N)ncnc21
active: Potency [1] 1.9 µM | Potency [4] 1.06 µM | Potency [7] 0.477 µM | Potency [9] 0.19 µM | Potency [12] 23.9 µM
inactive: Potency [2] | Potency [3] | activity change, positive = activation [5] -55.4% [at 42.5 µM] | Potency [6] | Potency [8] | Potency [10] | Potency [11] | Potency [13]

CCCCCCCCn1sc(Cl)c(Cl)c1=O
active: Potency [1] 6.16 µM | Potency [3] 8 µM | Potency [15] 4.9 µM | Potency [16] 3.89 µM | Potency [17] 6.92 µM | Potency [18] 1.95 µM | Potency [7] 3.47 µM | Potency [8] 6.16 µM | Potency [9] 3.47 µM | Potency [10] 1.1 µM | Potency [11] 7.76 µM | Potency [19] 5.49 µM | Potency [20] 11 µM | Potency [12] 9.77 µM
inactive: Potency [14] | Potency [6] | Potency [13]

CCCCCCCCOC(=O)c1ccc(O)cc1
inactive: Potency [14] | Potency [15] | Potency [6] | Potency [17] | Potency [8] | Potency [19] | Potency [13]
inactive and 49 µM (active): Potency [12]
active: Potency [1] 48.8 µM | Potency [3] 89.5 µM and 101 µM | Potency [16] 27.4 µM | Potency [18] 38.8 µM and 49 µM | Potency [7] 27.4 µM | Potency [9] 27.4 µM | Potency [10] 43.5 µM and 43.6 µM

CN(C)[C@@H]1C(=O)C(C(N)=O)=C(O)[C@@]2(O)C(=O)C3=C(O)c4c(O)cccc4C[C@H]3C[C@@H]12
inactive: Potency [1] | Potency [14] | Potency [3] | Potency [15] | Potency [16] | Potency [6] | Potency [17] | Potency [18] | Potency [7] | Potency [8] | max response [9] 1.21% | Potency [10] | Potency [11] | Potency [20] | Potency [12] | Potency [13]

CC(C)(C)c1ccc(C(=O)CCCN2CCC(OC(c3ccccc3)c3ccccc3)CC2)cc1
active: Potency [1] 19 µM | Potency [3] 55.2 µM | Potency [15] 21.3 µM | Potency [16] 9.52 µM | Potency [17] 19 µM | Potency [18] 23.9 µM | Potency [7] 8.49 µM | Potency [8] 19 µM | Potency [9] 9.52 µM | Potency [10] 21.3 µM | Potency [19] 19 µM | Potency [20] 23.9 µM | Potency [12] 19 µM
inactive: Potency [14] | Potency [13]

CC(C)c1ccc2c(c1)CC[C@H]1[C@](C)(CN)CCC[C@]21C
inactive: activity change, positive = activation [5] -75.7% | Potency [6]
active: Potency [1] 49 µM | Potency [3] 89.8 µM | Potency [4] 68.6 µM | Potency [15] 13.8 µM | Potency [16] 11 µM | Potency [17] 11 µM | Potency [18] 19.5 µM | Potency [7] 13.8 µM | Potency [8] 34.7 µM | Potency [9] 11 µM | Potency [10] 19.5 µM | Potency [11] 19.5 µM | Potency [19] 11 µM | Potency [20] 13.8 µM | Potency [12] 11 µM

Cc1ccc2oc(CN(Cc3ccccc3)C(=O)Nc3c(F)cc(F)cc3F)c(-c3ccc(Cl)cc3)c2c1
inactive: Potency [1] | Potency [14] | activity change, positive = activation [5] -42.4% | Potency [16] | Potency [6] | Potency [18] | Potency [7] | max response [9] -18.1% | Potency [10] | Potency [11] | Potency [12] | Potency [13]
active: Potency [4] 23.6 µM

CS(=O)(=O)CCNCc1ccc(-c2ccc3ncnc(Nc4ccc(OCc5cccc(F)c5)c(Cl)c4)c3c2)o1
active: Potency [1] 10.7 µM | Potency [4] 9.44 µM | Potency [7] 19 µM | Potency [8] 23.9 µM | Potency [13] 0.674 µM
inactive: Potency [14] | activity change, positive = activation [5] -48.5% [at 42.5 µM] | Potency [6] | Potency [18] | Potency [10]

CCCCN1CCCC[C@H]1C(=O)Nc1c(C)cccc1C
inactive: Potency [1] | Potency [14] | Potency [3] | Potency [15] | Potency [16] | Potency [6] | Potency [17] | Potency [18] | Potency [7] | Potency [8] | max response [9] -2.09% | Potency [10] | Potency [11] | Potency [19] | Potency [20] | Potency [12] | Potency [13]

CCN1/C(=C/C=C/c2sc3ccccc3[n+]2CC)Sc2ccccc21
active: Potency [3] 7.6 µM | Potency [4] 0.231 µM | Potency [16] 1.04 µM | Potency [18] 9.28 µM | Potency [7] 1.04 µM | Potency [9] 0.0585 µM | Potency [20] 1.85 µM | Potency [12] 1.17 µM
inactive: activity change, negative = cytotoxicity [1] 19.1% [at 15.8 µM] | activation [2] 0.484% [at 15.8 µM] | activity change, positive = activation [5] -58.8% [at 19 µM] | cytotoxicity increase [11] -2.11% [at 15.8 µM] | activity change, negative = cytotoxicity [13] -8.36% [at 15.8 µM]

Clc1ccc2cc3ccccc3cc2c1
inactive: Potency [1] | Potency [3] | Potency [4] | Potency [15] | Potency [17] | Potency [18] | Potency [8] | Potency [10] | Potency [11] | Potency [19] | Potency [20]
active: Potency [2] 30.9 µM
